Shown is part of a subset that was picked to be rich in hits.
TbPYK inhibitor = qHTS of Trypanosoma Brucei Inhibitors; Potency, µM (highest dose often 76.8 µM), most hits filed as inhibitors; AID 624173, 2012; TbPYK enzyme, Kinase-Glo Plus ATP luminescence, 45 min; 410,000 tested, 0.12% active; note: nearly all actives have a fitted effect of over 50% in size
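Luminescent Kinase-Glo Plus end-point after 45 min room-temperature reaction of T. brucei pyruvate kinase started with 130 uM ADP (final). Buffer TEA 50 mM pH 7.2 with KCl, MgCl2, BSA, Tween-20; titration-based qHTS with fitted concentration-effect curves.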
RE007 growth inh = qHTS Assay for Inhibitors of the HIV-1 protein Vpr; AID 651644, 2012; 360,000 tested, 0.21% active; Potency, µM (highest dose often 92.2 µM), hits mostly inhibitors; S. pombe RE007 Vpr strain, BacTiter-Glo ATP luminescence, 24 h; active = well fitted falling curve with a large enough effect; inconclusive = small, poorly fitted or top-dose-only effect; inactive = no such curve, though single readings can be large or run the other way; note: nearly all actives have a fitted effect of over 50% in size
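Fission yeast strain RE007, carrying one chromosomally integrated HIV-1 vpr copy, was seeded at OD 0.01 in PMG+AL medium with 23 nL pinned compound. After 24 h at 30 °C and 99% humidity, viability was read by BacTiter-Glo luminescence.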
Giardia FBPA inh = qHTS Assay for Inhibitors of Fructose-1,6-bisphosphate Aldolase from Giardia Lamblia; A8B2U2; purified Giardia FBPA; Potency, µM (titrated, usually from 59.6 µM), usual class: inhibitors; 290,000 tested, 0.71% active; AID 2451, 2010; note: nearly all actives have a fitted effect of over 55% in size
Target sequence (A8B2U2 whole entry, looked up): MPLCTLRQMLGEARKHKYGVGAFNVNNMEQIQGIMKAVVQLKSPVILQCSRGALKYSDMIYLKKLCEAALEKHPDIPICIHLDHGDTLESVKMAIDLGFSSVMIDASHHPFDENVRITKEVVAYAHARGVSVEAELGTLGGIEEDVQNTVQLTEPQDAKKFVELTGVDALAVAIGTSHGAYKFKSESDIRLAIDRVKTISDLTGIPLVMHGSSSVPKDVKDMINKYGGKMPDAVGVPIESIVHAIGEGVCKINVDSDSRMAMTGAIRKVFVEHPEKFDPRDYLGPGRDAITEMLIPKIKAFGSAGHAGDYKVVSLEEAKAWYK
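Giardia FBPA (40 nM reagent) was preincubated 10 min at RT with compound (up to 57.5 uM final), then substrate plus GAPDH/TPI/NAD/arsenate coupling system with diaphorase/resazurin was added; resorufin fluorescence (525/598 nm) was read after 20 min.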
LmPK inhibitor = qHTS Assay for Inhibitors of Leishmania Mexicana Pyruvate Kinase (LmPK) | 290,000 tested, 0.37% active | purified LmPK, Kinase-Glo ATP luminescence, 1 h | Potency, µM (top dose mostly 57.5 µM), usual class: inhibitors
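Screened at intermediate enzyme activity to detect both inhibitors and activators: LmPK at 0.1 nM, with a 0.5 nM enzyme column as activation reference. PEP 0.5 mM, ADP 0.1 mM; ATP detected by luminescence after 1 h.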
Shiga inhibitor = A qHTS for Small Molecule Inhibitors of Shiga Toxin; Vero cells, Shiga toxin protein synthesis inhibition reporter; inhibition, % at 38.7 µM; 290,000 tested, 9.2% active; in the data active = inhibition mostly above about 28%, no sharp cut-off; inactive = mostly below about 43%
CHX counter = Cycloheximide Counterscreen for Small Molecule Inhibitors of Shiga Toxin | cell reporter, cycloheximide protein synthesis inhibition counterscreen | max response, % | 300,000 tested, 12% active | AID 2314, 2010; in the data active = max response mostly above about 13%, no sharp cut-off; inactive = mostly below about 14%; note: read at 38.3 µM for the half of the compounds with a filed dose
Of the large screens only hits and unclear results are named; the others gave an inactive call. Unless noted, calls come from the whole dose curve; as a rule, active = well fitted curve in the direction sought with a large enough effect; inconclusive = small, poorly fitted or top-dose-only effect, or another doubt; inactive = no such curve, though single readings can be large; an effect the other way counts as inactive or inconclusive.

CC1(C)CN(c2ccc(N3CC(C)(C)C3=O)cc2)C1=O	Shiga inhibitor 69.3, CHX counter 39.0
CCOc1ccccc1NC(=O)N1CCCC(c2nc(-c3ccc(C)o3)no2)C1 (centres undefined)	none
CCOC(=O)C1CCCN(C(=O)c2cc(-c3ccccc3)on2)C1 (centres undefined)	Shiga inhibitor 79.4, CHX counter 42.4
Cc1cc(C(=O)N/N=C/c2cccs2)no1	Shiga inhibitor 58, CHX counter 40
CC1(c2ccccc2)CC(C)(C)N(C(=O)c2ccccc2Cl)c2ccccc21 (centres undefined)	none (no result: RE007 growth inh, Giardia FBPA inh, LmPK inhibitor, Shiga inhibitor, CHX counter)
CCn1c2ccccc2c2cc(NC(=O)c3ccc(C)c([N+](=O)[O-])c3)ccc21	none
Cn1c(=O)c(-c2ccc(Cl)cc2)nc2cnc(N3CCOCC3)nc21	none (no result: TbPYK inhibitor, RE007 growth inh, LmPK inhibitor, Shiga inhibitor, CHX counter)
COc1ccc(N=C2SC(CC(=O)Nc3ccccc3)C(=O)N2Cc2ccccn2)cc1 (centres undefined)	Giardia FBPA inh inconclusive
O=[N+]([O-])c1cccc(SSc2cccc([N+](=O)[O-])c2)c1	TbPYK inhibitor 11µM, RE007 growth inh inconclusive (no result: Giardia FBPA inh, LmPK inhibitor, Shiga inhibitor, CHX counter)
Cc1cccc(C2=N[C@@H](Cc3ccccc3)CO2)c1	Shiga inhibitor active, CHX counter 49 (no result: TbPYK inhibitor, RE007 growth inh, LmPK inhibitor)
O=C(Nc1ccccc1)Nc1cccc(-c2nnco2)c1	Shiga inhibitor 48, CHX counter 20
Cc1cc(=O)oc2cc(NC(=O)c3ccnn3C)ccc12	CHX counter 17 (no result: Giardia FBPA inh)
Cc1ccc2c(c1)[nH]c1c(=O)n(Cc3ccco3)cnc12	CHX counter 21
CN(C)c1ccc(CNc2ncc(Br)cc2Br)cc1	Shiga inhibitor 66, CHX counter 34
S=C(NCc1ccccn1)Nc1ccc(Cl)cc1Cl	RE007 growth inh inconclusive, CHX counter 45
O=C(Nc1ccc(Cl)cc1)OC1CN2CCC1CC2 (centres undefined)	Shiga inhibitor 42.0, CHX counter 26.7
CC(Oc1ccccc1)c1ccnc(N)n1 (centres undefined)	CHX counter 22
NC(=O)NOCc1c(F)cccc1Cl	none
CCOC(=O)N1CCc2c(sc3c2c(=O)n(Cc2ccccc2)c(=O)n3Cc2cccc(Cl)c2)C1	none (no result: RE007 growth inh, Giardia FBPA inh, LmPK inhibitor, Shiga inhibitor, CHX counter)
O=C(Nc1ccsc1C(=O)O)c1cccc(C(F)(F)F)c1	Shiga inhibitor 77, CHX counter 61 (no result: RE007 growth inh)
O=C(Nc1nccs1)c1ccc2c(=O)n3c(nc2c1)CCCCC3	Shiga inhibitor 98, CHX counter 19 (no result: RE007 growth inh)
O=C(c1cc(=O)[nH]c2ccccc12)N1CCc2ccccc2C1	none
C/C(=N/NC(=O)c1ccc2nc[nH]c2c1)c1cccs1	Shiga inhibitor 55, CHX counter 39
Cn1ncc([N+](=O)[O-])c1C(=O)Nc1ccccc1	none
Cc1nn(C)c(C(=O)NNC(=S)NC2CCCCC2)c1Br	Shiga inhibitor 60.7, CHX counter 45.2
OC[C@H]1NC[C@@H](O)[C@@H](O)[C@@H]1O	none (no result: TbPYK inhibitor, RE007 growth inh, LmPK inhibitor)
O=C(N/N=C/c1cccnc1)c1ccccc1OCc1cccc(Br)c1	none
CCS(=O)(=O)c1c(S(=O)(=O)CC)c2cc(C(C)(C)C)ccn2c1C(=O)c1ccc(F)cc1	none (no result: RE007 growth inh, Giardia FBPA inh, LmPK inhibitor, Shiga inhibitor, CHX counter)
O=C(CCc1nnc(CCc2ccccc2)o1)N1CCCC1c1nccs1 (centres undefined)	CHX counter 16
O=C(Nc1nsc(-c2ccccc2)n1)c1cccs1	RE007 growth inh inconclusive, LmPK inhibitor inconclusive, Shiga inhibitor 36.5, CHX counter 25.0
O=C1CCCC=C1[C@H](CCc1ccccc1)OC(=O)c1ccc(Br)cc1	none (no result: TbPYK inhibitor, RE007 growth inh, LmPK inhibitor, Shiga inhibitor, CHX counter)
COc1cc(/C=N/N=C(/N)c2nonc2N)cc(Br)c1OCc1ccccc1C	none
O=C(CSc1nc(=O)n(Cc2ccco2)c2c1CCC2)NCc1ccc(Cl)cc1	none (no result: RE007 growth inh, Giardia FBPA inh, LmPK inhibitor, Shiga inhibitor, CHX counter)
S=c1[nH]c(-c2ccccc2)cn1/N=C/c1ccccc1Br	TbPYK inhibitor inconclusive, CHX counter 27
Cc1nc(-c2ccccc2)sc1CCNC(=O)C(=O)Nc1ccc(F)c(Cl)c1	none (no result: RE007 growth inh, Giardia FBPA inh, LmPK inhibitor, Shiga inhibitor, CHX counter)
CCc1ccc(-n2nc(C)c3c(C)cc(=O)n(CC(=O)Nc4ccc(OC)c(OC)c4)c32)cc1	none (no result: RE007 growth inh, Giardia FBPA inh, LmPK inhibitor, Shiga inhibitor, CHX counter)

Bioassay records: PubChem BioAssay, National Center for Advancing Translational Sciences (NCATS)
